This assay is described as follows: NCI Yeast Anticancer Drug Screen. Data for the CLN2oe strain (AID 163).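 Further: 0% = growth of vehicle-only control cultures.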 To be noted: S. cerevisiae CLN2oe strain, active compounds read high. Here is the method: Growth inhibition of yeast strains with defined genetic alterations is measured as a screen for potential anti-cancer activity. Selected strains with alterations in DNA damage repair or cell cycle control were exposed to compounds and growth inhibition was measured relative to vehicle treated controls. The strain used in this assay is CLN2oe

This is part of a sample that, as a whole, favours compounds with a hit. Of some 79,000 tested, about 15% had one in any assay. A number with no mark means an inactive call. The source made the active and inactive calls. No stated cut-off is given here; in the data, active means growth inhibition above about 70%; inactive means the rest.

Eight molecules from PubChem BioAssay (NCI) can be followed below.

Take `CC1=NN(C(=O)c2ccccc2O)C(=O)/C1=C/c1ccco1`: the growth inhibition was 6% (at 1.2 µM); 7% (at 3.7 µM); 81% (active) (at 11.0 µM); 91% (active) (at 33.0 µM); 95% (active) (at 100.0 µM).
The like results for `CN1CCN(C(=O)c2cccc3cccc(C(=O)O)c23)CC1` were, in that order, 13%, 15%, 14%, 32% and 97% (active).
As to `Brc1ccc(B2Nc3ccccc3N2)cc1`, the growth inhibition is, setting by setting: (at 1.2 µM) -3%; (at 3.7 µM) 5%; (at 11.0 µM) 29%; (at 33.0 µM) 39%; (at 100.0 µM) 43%.
The like results for `O=S(=O)(NC1CCCC(c2ccccc2)C1)c1ccccc1` (stereo not given) were, in that order, -4%, -4%, 2%, 9% and 95% (active).
The like results for `COc1ccccc1NC(=O)c1ccc(Cl)cc1` were, in that order, -2%, 0%, -6%, -7% and -4%.
With `CCCCOc1ccc2nc(C)cc(N=[N+]=[N-])c2c1`, the growth inhibition was 7% (at 1.2 µM); 6% (at 3.7 µM); 12% (at 11.0 µM); 28% (at 33.0 µM); 64% (at 100.0 µM).
The like results for `N#CCCC1C(C#N)C2(Cl)CC1(Cl)C(Cl)=C2Cl` (stereo not given) were, in that order, -28%, -9%, -6%, 38% and 96% (active).
For `CC1C(c2ccccc2)SC(=N)N1C` (stereo not given), the growth inhibition runs as follows: (at 1.2 µM) 4%; (at 3.7 µM) 1%; (at 11.0 µM) 4%; (at 33.0 µM) 4%; (at 100.0 µM) -2%.
